Test results taken from article PMC3795721, “Screening for Protein-DNA Interactions by Automatable DNA-Protein Interaction ELISA”.

Molecular target: AT4G31550 (Arabidopsis thaliana, UniProt Q9SV15 228-325)
Assay: DPI-ELISA; DPI-ELISA, streptavidin 384-well plate, 1-2 pmol biotinylated dsDNA per well, crude native E. coli extract, anti-His detection; buffer as in Brand et al. [46],; high values mean tight binding
Details: tags: C-terminal His (pET-DEST42); label: 5' biotin on forward strand; dsDNA, one strand shown

AT4G31550, sequence (Q9SV15 228-325): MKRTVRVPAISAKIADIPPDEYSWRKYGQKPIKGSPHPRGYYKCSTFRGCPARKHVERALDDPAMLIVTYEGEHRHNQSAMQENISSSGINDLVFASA

| Sequence | binding signal [absorbance] |
| --- | --- |
| AAAAAATTCACTTTTACCTTTGTGTTAAAA | 0.555 ± 0.0919 |
| AAAAAATGGTCGTCGTACTCGTGGTCAAAA | 2.96 ± 0.424 |
| AAAAAAACTTTCTATTCTGGATAAGTAAAA | 0.625 ± 0.134 |
| AAAAAAGGCGGTCGTAGTTGTGGGAGAAAA | 1.14 ± 0.0849 |
| AAAAAAGACCGCAGCAAGAATTAAATAAAA | 0.49 ± 0.141 |
| AAAAAACCAGCCTCAGTCCTGAACAAAAAA | 0.605 ± 0.0636 |
| AAAAAAAAGGACATTTTTTCTTTTTGAAAA | 0.515 ± 0.0636 |
| AAAAAAGATTGACTCGTCTTACTCGAAAAA | 3.08 ± 0.742 |
| AAAAAAGTATAACGTGTTGTTGACCGAAAA | 3.455 ± 0.0212 |
| AAAAAATCACAATACCTTCTCGTCATAAAA | 0.58 ± 0.113 |
| AAAAAATGACCAGGCCTCGAGCAAAAA | 0.665 ± 0.0636 |
| AAAAAATGTCTAGACTCGGACATTCGAAAA | 0.54 ± 0.0566 |
| AAAAAACGTATTGATGTCTATTTCAAAAAA | 0.575 ± 0.0919 |
| AAAAAACACGCCATTGACACTGGTAAAAAA | 1.67 ± 0.219 |
| AAAAAAACTCTCCGGGTACAATTGCAAAAA | 0.605 ± 0.205 |
| AAAAAATATCCTATTCTAATTTATATAAAA | 0.55 ± 0.113 |
| AAAAAATAATATCGATACTCATGCCCAAAA | 0.685 ± 0.134 |
| AAAAAATTACTCCTAGCCCTCATTCAAAAA | 1.36 ± 0.976 |
| AAAAAACATTGATAAAATCTCCAGGCAAAA | 0.63 ± 0.141 |

| Sequence | binding signal [absorbance] |
| --- | --- |
| AAAAAATGTTTTTTAGAGGTGTGCAAAAAA | 0.57 ± 0.0849 |
| AAAAAAACCGATTACCATTTTTACTGAAAA | 0.695 ± 0.148 |
| AAAAAATATATTTTCAGCTTTAATCTAAAA | 0.685 ± 0.106 |
| AAAAAAATGATTTGCAGATCTCCGAGAAAA | 0.935 ± 0.488 |
| AAAAAAAATCTTAGCTCTATCTCATCAAAA | 0.68 ± 0.113 |
| AAAAAATGGATCTTTACTTTAGGCCAAAAA | 0.92 ± 0.424 |
| AAAAAAGCCTTTACCCTTGTTCCTCTAAAA | 0.69 ± 0.17 |
| AAAAAACACTCACACCTATACGGCTCAAAA | 0.665 ± 0.233 |
| AAAAAACTTGCTCCTCCGTTTTACTCAAAA | 0.775 ± 0.276 |
| AAAAAATGTTGTTGCTGTTGGTCCTAAAAA | 0.695 ± 0.0778 |
| AAAAAAGTTTCTGCTTTCCCTTTCGTAAAA | 0.665 ± 0.205 |
| AAAAAACCCTAACGAATGCTTTTCGGAAAA | 0.66 ± 0.0849 |
| AAAAAACGGTAAGTCGACAAAA | 0.545 ± 0.0354 |
| AAAAAACCCATCCTTCGTTCCATCGTAAAA | 0.76 ± 0.141 |
| AAAAAAGTCGTTACACGTATGCGTGCAAAA | 1.5 ± 0.0566 |
| AAAAAATTTTGTTTTTGCTTTTCCTTAAAA | 0.38 ± 0.0566 |
| AAAAAACGTGCGCGTGCATGTCATCGAAAA | 0.665 ± 0.0919 |
| AAAAAACGCTTTCAGTTTTGATCTTAAAAA | 0.495 ± 0.0778 |
| AAAAAATGGTTTCAATTTTCCGTCCGAAAA | 0.405 ± 0.0778 |
